Compound activity deposited in PubChem by National Center for Advancing Translational Sciences (NCATS).
Pf Dd2 inh = Plasmodium falciparum Dd2 growth inhibition; Potency, µM (series often up to 28.9 µM), actives largely listed as inhibitors; P. falciparum Dd2 growth, SYBR Green, 72 h; actives 4.3% (n = 120,000); active means well fitted inhibition curve with a large enough effect; further: nearly all actives have a fitted effect of over 65% in size
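Infected erythrocytes (Dd2, 0.3% parasitemia, 2.5% hematocrit final) are added to compound in RPMI-1640/Albumax II medium, grown 72 h at 37C in low oxygen, then lysed with saponin/Triton-X containing SYBR Green and read by fluorescence.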
Large screens that a line does not name were inactive; ! = not confirmed by another sample. Shown is part of a subset that was picked to be rich in hits.

CC(=O)Nc1ccc(CN[C@@H]2CO[C@H](CNS(C)(=O)=O)[C@H]2O)cc1	none
CCN(CC)C(=O)C(C)[C@@H]1CC[C@@]2(C)Cc3sc(NC(=O)C4CC4)nc3[C@@H](C)[C@@H]2[C@H]1O (stereo partly specified)	none
CCCOC(=O)c1c(NC(=O)c2nc3ncccn3n2)sc(C(=O)OCC)c1C	Pf Dd2 inh 2.8µM
COc1ccc(C2Cn3nnc(-c4noc(CCc5cccc(OC)c5)n4)c3CO2)cc1 (stereo unspecified)	none
Oc1ccc(-c2nc(C3CC3)nc3c2CN(Cc2ccccc2C(F)(F)F)CC3)cc1	Pf Dd2 inh 2.51µM!
N[C@H]1c2ccccc2C[C@@H]1NC(=O)COc1ccc(Cl)cc1Cl	none
CCOc1ccccc1NC(=O)Cc1csc(COc2cccc(C)c2)n1	Pf Dd2 inh 11.2µM
CN1CCN(c2ncc3c(n2)CCN(Cc2ccc(Br)s2)C3)CC1	none
CC(C)CCN(C1CCOCC1)C1CCN(C(=O)c2ccc(F)cc2)CC1	none
CNC(=O)[C@H]1C[C@H](Oc2ccccc2)CN1C(=O)NCCc1ccccc1	none
C=CCCC(CN1CCSCC1)Oc1ncc(CC)cn1 (stereo unspecified)	none
COc1cc(CN2CCN(S(=O)(=O)c3ccccc3)CC2)cc(OC)c1O	none
COc1ccc(N2CCN(C(CNC(=O)CC(C)C)c3ccc4c(c3)OCO4)CC2)cc1 (stereo unspecified)	Pf Dd2 inh 5.6µM
O=C1CO[C@H]2CN(Cc3ccc4c(c3)OCO4)C[C@H]2N1Cc1ccccn1	none
CCn1ccc2cc(S(=O)(=O)N3CCC(C(=O)NCCc4ccc(SC)cc4)CC3)ccc21	Pf Dd2 inh 8.9µM
CCOCCCNc1nc2cc(OC)c(OC)cc2c2nc(-c3ccccc3)nn12	Pf Dd2 inh 0.28µM
COc1cccc(NC(=O)C2CCN(c3cn[nH]c(=O)c3)C2)c1 (stereo unspecified)	none
Cn1cc(CN2C[C@@H]3C[C@H]2C(=O)N(CC2CC2)c2ccccc2O3)c2ccccc21	none
CN(C)[C@@H]1CNCC[C@@H]1CO	none
Cc1ccc(S(=O)(=O)N2CCC3(CC2)SCC(=O)N3Cc2ccco2)cc1	none
COc1ccc(C)cc1NC(=O)[C@H]1CCC[C@H]1NC(=O)c1cnc(C)cn1	none
COc1ccccc1CCC(=O)N1[C@@H]2CC[C@H]1CC(NC(=O)c1ccncc1)C2 (stereo partly specified)	none
Cc1cn2nc(C(=O)N3CCCC3)cc2c(N(C)Cc2ccccc2)n1	none
CO[C@@H]1CO[C@H]2[C@@H]1OC[C@@H]2NC(=S)Nc1ccc(Cl)cc1	none
COc1ccc(NC(=O)N2CCCC(Cn3cnc4cccnc43)C2)c(OC)c1 (stereo unspecified)	none
Cc1ccc(-c2nc(C(=O)N3CCN(c4ccc(C)cc4)CC3)no2)cc1	none
CSc1cccc(NC(=O)Cn2ccn3nc4c(c3c2=O)CCCCC4)c1	none
O=C1c2oc3ccccc3c(=O)c2C(c2cccc(O)c2)N1Cc1ccc(F)cc1 (stereo unspecified)	Pf Dd2 inh 14µM
Cc1cc(-c2nc3ncccc3o2)ccc1NC(=O)COc1ccccc1C	none
Cc1cccc(OCC(=O)NCCn2cccc2-c2nc(-c3ccc4c(c3)OCO4)no2)c1	none
N#Cc1cccc(NC(=O)CCn2ccn3nc4c(c3c2=O)CCCC4)c1	none
O=C(C1CC1)N1CCC(Cc2nc(C3CC3)n[nH]2)CC1	none
CNS(=O)(=O)c1cc(-c2nnc(Nc3cc(C)ccc3C)c3ccccc23)ccc1C	Pf Dd2 inh 5.01µM
COc1cccc(CN2CCC3(CC2)CC(c2cccnc2)=NO3)c1	none
COc1ccc(CN2CC[C@@](C)(O)[C@H](N3CCCC3)C2)cc1	none
CC1(COc2ccc(-c3nc(COc4ccccc4)no3)cn2)CCCNC1 (stereo unspecified)	none
COc1ccc(-c2cc(C(F)(F)F)nc(SCCC(=O)Nc3ccccc3F)n2)cc1	none
COc1ccc(NC(=O)c2sc3nc4c(c(-c5ccc(OC)cc5)c3c2N)C(=O)CC(C)(C)C4)cc1	Pf Dd2 inh 1µM
COC(=O)CNC(=O)NCCc1ncc(C)n1C1CCCC1	none
COc1cccc(C(=O)NCCC2CCN(C(=O)Nc3ccc(C)c(F)c3)CC2)c1	none
COc1ccc(-c2nnc3n2N(C(C)=O)C(c2ccc(Cl)c(Cl)c2)=C(C(C)=O)S3)cc1	none
CCCN(CC1CCOC1)S(=O)(=O)c1cccc(C)c1 (stereo unspecified)	none
COc1cc(C)ccc1OCCSc1nc(-c2cccc(C)c2)nc2cc(=O)[nH]n12	none
COc1cc(CNC2CCCCCCC2)ccc1OCC(O)CN1CCSCC1 (stereo unspecified)	Pf Dd2 inh 8.91µM
Cc1ccc(-c2noc([C@@H]3Cc4nc[nH]c4CN3C(=O)c3ccc(F)cc3)n2)cc1	none
Cc1cc2cc(-c3c(C)noc3C)nc(N3CCN(c4ccccn4)CC3)c2o1	none
OC1(c2nc(Nc3ccc(OC(F)(F)F)cc3)n[nH]2)CCOCC1	none
CC(C)(C)C(=O)Nc1nc2c(s1)C[C@@H]1[C@](C)(CO)[C@H](O)CC[C@@]1(C)[C@@H]2CC(=O)O	none
Cc1cccc(C)c1-n1ncc(C(=O)NCCN2CCN(C)CC2)c1C1CCN(C(=O)OC(C)(C)C)CC1	none
c1cncc(CN2CCC(Oc3nccnc3N3CCc4ccccc43)C2)c1 (stereo unspecified)	Pf Dd2 inh 3.5µM
Cc1cccc(S(=O)(=O)c2cn(C)c3cc(N4CCCCCC4)c(F)cc3c2=O)c1	none
CC(=O)N1CCC2(CNS(=O)(=O)c3cnccc3O2)C1 (stereo unspecified)	none
COc1ccc(NC(=O)c2sc3nc4c(cc3c2N)CCCCCC4)cc1OC	none
COc1ccc(CCNc2nc3c(c(=O)n(C)c(=O)n3C)n2Cc2ccccc2Cl)cc1OC	none
O=C1CN(C(=O)c2ccnc(-c3nnc4ccc(Nc5ccccc5)nn34)c2)CCN1	none
CCc1nccn1CCC(=O)N[C@H]1CN(C(=O)COC)C[C@@H]1C1CC1	none
O=C(Nc1ccc(Cl)c(-c2nc3ccccc3o2)c1)c1ccc(-c2cccc([N+](=O)[O-])c2)o1	none
O=C(N[C@H]1CCOC[C@H]1C1CCOCC1)c1cnc(CN2CCCC2)s1	none
O=C(Nc1ccccc1)N1CC(Oc2cccc(-c3nc(-c4ccccc4)no3)c2)C1	none
COc1ccc(CN2CCCCCNC(=O)[C@@H]3CCC[C@@H]32)cc1Cn1ccnc1	Pf Dd2 inh 8.9µM
Cc1ccc(OCC(=O)N2CCC3(CC2)CCC(O)(CN(C)C)CC3)cc1	none
COCC(=O)NC[C@@H]1C=C(C)[C@H](Cc2nnc(-c3cncn3C)o2)C[C@H]1C(C)C	none
Cc1nnc2n1CCC(NC(=O)c1cc(C3CC3)[nH]n1)CC2 (stereo unspecified)	none
CC(C)c1ccc(NC(=O)N[C@H]2CO[C@H]3[C@@H]2OC[C@H]3OC(=O)Nc2cccc(C(F)(F)F)c2)cc1	none
CCc1nc2c(=O)n(CC(=O)N3CCN(c4cc(C)ccc4C)CC3)nc(C)c2s1	none
COc1ccc(C2Cn3nnc(C(=O)N4CCN(C(=O)c5cc(C)ccc5C)CC4)c3CO2)cc1 (stereo unspecified)	none
Cc1ccc(OCCSc2nc3ccc(NC(=O)COc4ccc(F)cc4)cc3s2)cc1	none
COc1cccc(CC(=O)N[C@H](C)c2onc(-c3ccc(F)cc3)c2C(=O)O)c1	none
CC1CCCN(c2ncnc3c2CN(c2ccccc2F)C(=O)CN3C)C1 (stereo unspecified)	none
COc1ccc(-c2nn(-c3ccccc3C)cc2CN(C)CCN2CCOCC2)cc1F	Pf Dd2 inh 11µM
Cc1ccsc1CN(Cc1ccc(CN(C)S(C)(=O)=O)o1)CC(C)C	Pf Dd2 inh 8.9µM
O=C(O)c1cccc2c1CCN2C(=O)c1ccc(F)cc1	none
CCOc1ccc(-c2nnc3n2CCCC3)cc1OCC	none
